SMN2 splice enh: enhancers of SMN2 splice variant expression | HEK293 SMN2-luciferase splicing reporter, luminescence, 30-36 h | 210,000 compounds, 2.8% hits | Potency, µM (series often up to 46.1 µM), most hits filed as activators | AID 1458; note: nearly all actives have a fitted effect of over 55% in size
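qHTS luciferase splicing reporter: luminescence rises when SMN2 exon 7 is included in transfected HEK293 cells. Compound exposure lasted 30-36 h at 37C, with 4.5 mM final sodium butyrate as control, followed by a ONE-Glo read.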
Rab9 prom act: Rab9 promoter activation | 320,000 compounds, 2.8% hits | Huh7 Rab9 promoter-luciferase reporter, luminescence, 24 h | Potency, µM (doses to about 9.22 µM), actives largely listed as activators | AID 485297; note: nearly all actives have a fitted effect of over 60% in size
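Promoter activation is measured as luciferase luminescence in Huh7 cells stably transfected with a Rab9 promoter–luciferase construct, following 24 h compound exposure at 37 °C and 10 min reagent incubation at ambient temperature.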
NPC1 prom act: activators of NPC1 promoter. Huh7 NPC1 promoter luciferase reporter, 24 h. Potency, µM (highest dose often 9.22 µM), actives largely listed as activators. 320,000 compounds, 2.4% hits. AID 485313; note: nearly all actives have a fitted effect of over 60% in size
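Cells: Huh7 expressing luciferase under the NPC1 promoter, 1500/well. Seeded 2 h, compound added, incubated 24 h at 37 °C. Luciferase reagent, 10 min ambient, then luminescence.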
ELG1 genotox: induces genotoxicity in HEK293T cells with luciferase-tagged ELG1; HEK293T ELG1-luciferase reporter, luminescence, 16 h; AID 504466; Potency, µM (doses to about 46 µM), usual class: activators; 330,000 compounds, 1.3% hits; note: nearly all actives have a fitted effect of over 60% in size
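16 hr compound incubation (37 °C, 5% CO2) of HEK293T cells carrying luciferase-tagged ELG1; luciferase then measured by ONE-Glo luminescence after 30 min at RT.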
ELG1 DNA repair: inhibitors of ELG1-dependent DNA repair in HEK293T cells; Potency, µM (titrated, usually from 46.1 µM), actives largely listed as inhibitors; 330,000 compounds, 2.3% hits; HEK293T ELG1-luciferase reporter, luminescence, 16 h; DNA damage induced by 5-fluorouridine; note: nearly all actives have a fitted effect of over 55% in size
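Step one: seed 2,000 cells per well. Step two: pin-transfer compound or DMSO alongside 5-fluorouridine. Step three: incubate 16 hr, 37 °C, 5% CO2. Step four: add ONE-Glo, wait 30 min, read luminescence.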
FLuc counter: inhibits or activates purified firefly luciferase, miR-21 counter-screen | P08659 | purified FLuc, Km substrates, luminescence inhibition | Potency, µM (doses to about 57.5 µM), most hits filed as inhibitors | 360,000 compounds, 6.9% hits | AID 588342; note: nearly all actives have a fitted effect of over 55% in size
Target sequence (P08659 whole entry, looked up): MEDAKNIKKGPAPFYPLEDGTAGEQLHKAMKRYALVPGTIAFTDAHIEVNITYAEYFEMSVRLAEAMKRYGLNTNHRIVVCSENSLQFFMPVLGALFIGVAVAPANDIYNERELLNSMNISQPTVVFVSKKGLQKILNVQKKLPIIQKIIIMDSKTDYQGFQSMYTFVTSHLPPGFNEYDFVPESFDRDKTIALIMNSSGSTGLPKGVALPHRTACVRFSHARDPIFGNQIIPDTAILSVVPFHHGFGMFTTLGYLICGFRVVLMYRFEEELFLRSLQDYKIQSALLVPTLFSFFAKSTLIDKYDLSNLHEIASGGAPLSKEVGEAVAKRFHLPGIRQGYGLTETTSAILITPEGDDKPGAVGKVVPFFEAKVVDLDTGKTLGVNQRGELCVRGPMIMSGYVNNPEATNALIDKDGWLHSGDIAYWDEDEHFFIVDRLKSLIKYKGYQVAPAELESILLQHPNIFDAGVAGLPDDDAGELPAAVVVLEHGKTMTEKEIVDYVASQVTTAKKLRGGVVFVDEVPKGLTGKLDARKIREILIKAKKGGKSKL
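Purified P. pyralis luciferase, 10 nM final, with Km-level 10 uM D-luciferin and 10 uM ATP in 50 mM Tris acetate pH 7.5, 10 mM Mg acetate, 0.01% Tween-20, 0.05% BSA; 6-point qHTS titration about 60 µM downward; luminescence read.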
Hits are given with their value; - = inactive; ? = inconclusive; . = no result given; [ ] = remark or other dose. The list is not random: actives were taken first. Their share in the collection is about 9.2%. Calls come from the whole dose curve; as a rule, active = well fitted curve in the direction sought with a large enough effect; inconclusive = small, poorly fitted or top-dose-only effect, or another doubt; inactive = no such curve, though single readings can be large; an effect the other way counts as inactive or inconclusive.

SMILES	SMN2 splice enh	Rab9 prom act	NPC1 prom act	ELG1 genotox	ELG1 DNA repair	FLuc counter
COc1ccc(-c2cc(C(F)F)n3ncc(C(=O)N4CCN(C(=O)c5ccco5)CC4)c3n2)cc1	-	-	-	-	3.3µM	-
COc1cc(C(=O)OCCCOC(=O)c2cc(OC)c(OC)c(OC)c2)cc(OC)c1OC	.	-	-	-	-	-
COc1ccc(C)cc1NC(=O)c1sc2nc(-c3ccc(F)cc3)cn2c1C	.	.	.	.	.	-
Nc1ccccc1S(=O)(=O)NCCCCc1ccccc1	.	-	-	-	-	-
Cn1nc(C(F)(F)F)c(C#N)c1N1CCN(c2ccc(F)cc2)CC1	-	-	-	-	10µM	-
COc1ccc(/C=C2/SC(=S)N(CCCC(=O)Nc3ccccc3C(=O)O)C2=O)cc1	.	-	-	-	-	26.9µM
Cc1ccc2oc(C(=O)N(Cc3ccncc3)CC3CCCO3)c(C)c2c1 (stereo not drawn)	.	?	?	?	?	11µM
Cc1ccc(C)c(C(=O)O/N=C(\N)c2ccc(Br)cc2)c1	?	-	?	?	?	15µM
COc1cccc(Cn2c(=O)cc(C)c3c(C)nn(-c4ccc(C)cc4)c32)c1	.	.	.	.	.	-
CCOC(=O)N/N=C/c1c[nH]c2ccccc12	-	-	-	-	?	?
Cc1oc(-c2ccc(-c3ccccc3)cc2)nc1CN(CCO)C(C)C	.	?	?	?	?	11µM
Cc1nnc2c(N3CCN(c4ccc(F)cc4)CC3)nc3ccc(C(=O)c4ccccc4)cc3n12	.	.	.	.	.	-
COc1ccccc1C(=O)Nc1onc2c1CCCC2	3.5µM	.	.	.	.	2.7µM
O=C(Nc1ccccc1)N1CCc2ccccc2C1	14µM	4µM	?	-	?	21µM
O=C(NCc1ccco1)c1nc2ccccc2s1	?	-	-	?	?	?
CN(C)Cc1cc(O)c(O)c(CN(C)C)c1	-[9.22 µM]	.	.	.	.	.
Cc1ccc(C)c(CNC(=O)C2CCN(c3nc4ccccc4nc3C(F)(F)F)CC2)c1	.	.	.	.	.	-
CCCc1nn(C)c(C(=O)Nc2ccccc2)c1Cl	-	1.12µM	3.55µM	?	?	7.57µM
O=C1C=CC(=O)N1c1ccc(OC(F)F)cc1	-	-	-	-	20.6µM	?
O=C(c1ccc(NS(=O)(=O)/C=C/c2ccccc2)cc1)N1CCCCC1	.	-	-	-	?	-
Cc1c(Cc2ccccc2)c(=O)oc2cc(OCC(=O)N3CCC(C(=O)O)CC3)ccc12	.	-	-	-	?	21.3µM
COc1ccc(N2CCN(c3ncnc4c3[nH]c3ccccc34)CC2)cc1	-	.	.	.	.	-
COc1ccccc1N(C(=O)CCl)c1cn(C(C)=O)c2ccccc12	.	-	-	-	12µM	-
CN1CCN(Cc2ccc(OCc3ccccc3)cc2)CC1	-	?	?	?	?	13µM
S=C(c1ccc(-c2ccc(Cl)cc2Cl)o1)N1CCCC1	.	?	?	-	-	11µM
SMILES	SMN2 splice enh	Rab9 prom act	NPC1 prom act	ELG1 genotox	ELG1 DNA repair	FLuc counter
Brc1ccc(-c2nnc(-c3cccc(Br)c3)o2)cc1	-	-	3.2µM	-	-	9.5µM
CCCNC(=O)COC(=O)/C(C#N)=C/c1cc(C)n(CCC)c1C	-	-	-	-	-	-
CN(c1ccc(C(=O)Nc2cccnc2)cc1)S(=O)(=O)c1ccccc1	.	-	-	-	-	-
COc1ccc(S(=O)(=O)N(C)c2ccc(C(=O)N3CCCC3)cc2)cc1OC	.	-	-	-	?	-
Cc1cc(C(=O)COC(=O)c2ccco2)c(C)n1Cc1ccco1	-	1.4µM	?	2.6µM	?	0.21µM
NS(=O)(=O)c1ccc(NC2=CC(=O)C(=O)c3ccccc32)cc1	.	-	-	-	10µM	-
O=C(NNC(=O)c1ccc(NC(=O)c2ccccc2)cc1)c1ccc(F)cc1	.	-	-	18µM	-	-
CSCCC(NS(=O)(=O)c1ccc2c(c1)oc(=O)n2C)C(=O)N1CCN(c2cc(C)ccc2C)CC1 (stereo not drawn)	.	.	.	.	.	-
Cn1nnc(NC(=O)c2ccc3ccccc3c2)n1	-	-	-	-	?	15.1µM
Cc1ccc(-c2cc(C(=O)O)c3sc(N4CCCCC4)nc3n2)cc1	-	-	-	-	?	24µM
CCC(=O)Nc1ccc(C(=O)Nc2cccnc2)cc1	?	-	-	?	?	?
NC(N)=N/N=C/c1ccc(OCc2ccccc2)cc1	.	-	-	-	?	?
Cc1cccc(C(=O)NCCC(=O)Nc2ccc(C#N)cc2)c1	.	-	-	-	-	-
CCOc1cc(/C=N/N2C(=O)NC3(CCCCC3)C2=O)cc(Br)c1O	-	-	-	-	?	-
COc1ccc(CNC(=O)CN2CCN(c3ccccc3O)CC2)cc1OC	.	-[1.84 µM]	-	-	-	-
Cc1ccc(/C=C2\SC(=S)N(/N=C/c3cc([N+](=O)[O-])ccc3O)C2=O)o1	.	-	-	-	-	23.9µM
N#Cc1ccc(NC(=O)Cn2cnc(S(=O)(=O)N3CCCCC3)c2)cc1	.	-	-	-	-	-
CCOC(=O)CC1=C(C(=O)OCC)C(c2ccc(C)o2)C(C#N)=C(N)O1 (stereo not drawn)	-	-	-	-	-	-
COc1ccccc1NC(=O)C1CCN(c2ncnc3c2nc2n3CCCCC2)CC1	.	-	-	-[9.26 µM]	9.2µM	-
COc1cccc(C(=O)Nc2ccc(NC(=O)c3ccco3)nc2)c1	?	4.47µM	?	-	?	21.3µM
Cc1cnc(NC(=O)C2CCCO2)s1 (stereo not drawn)	-	-	-	-	-	-
Cc1csc(NC(=O)CSc2nnnn2C)n1	14µM	?	-	?	?	?
O=C(CSc1nc(=O)n2ccccc2n1)Nc1ccc2c(c1)OCO2	.	-	-	-	-	-
CC(=O)N(c1ccccc1)C1CCCC1	-	-	-	-	-	-
Oc1oc(C=Nc2ccc(F)cc2F)c2ccccc12	-	-	-	-	-	-
O=C(C1=C[C@@H](c2ccc(Br)cc2)C[C@@H](OCc2ccc(CO)cc2)O1)N1CCN(Cc2ccccc2)CC1	.	-	-	-	23µM	-
CC(=O)Nc1ccc(S(=O)(=O)NCCSCc2cccc(Cl)c2)cc1	-	-	-	-	-	-
O=C(O)C1CC(c2ccccc2)=Nc2ccccc2S1 (stereo not drawn)	.	?	?	?	?	17µM
